About 390 (7%) of roughly 5,600 compounds showed an effect of 50% or more. Only a selection was taken, and strong results are over-represented in it overall.
These compounds were tested against T1, Protein deacetylase HDAC6 (Homo sapiens) (UniProt Q9UBN7). Details: at 10 µM.
T1 sequence (whole entry): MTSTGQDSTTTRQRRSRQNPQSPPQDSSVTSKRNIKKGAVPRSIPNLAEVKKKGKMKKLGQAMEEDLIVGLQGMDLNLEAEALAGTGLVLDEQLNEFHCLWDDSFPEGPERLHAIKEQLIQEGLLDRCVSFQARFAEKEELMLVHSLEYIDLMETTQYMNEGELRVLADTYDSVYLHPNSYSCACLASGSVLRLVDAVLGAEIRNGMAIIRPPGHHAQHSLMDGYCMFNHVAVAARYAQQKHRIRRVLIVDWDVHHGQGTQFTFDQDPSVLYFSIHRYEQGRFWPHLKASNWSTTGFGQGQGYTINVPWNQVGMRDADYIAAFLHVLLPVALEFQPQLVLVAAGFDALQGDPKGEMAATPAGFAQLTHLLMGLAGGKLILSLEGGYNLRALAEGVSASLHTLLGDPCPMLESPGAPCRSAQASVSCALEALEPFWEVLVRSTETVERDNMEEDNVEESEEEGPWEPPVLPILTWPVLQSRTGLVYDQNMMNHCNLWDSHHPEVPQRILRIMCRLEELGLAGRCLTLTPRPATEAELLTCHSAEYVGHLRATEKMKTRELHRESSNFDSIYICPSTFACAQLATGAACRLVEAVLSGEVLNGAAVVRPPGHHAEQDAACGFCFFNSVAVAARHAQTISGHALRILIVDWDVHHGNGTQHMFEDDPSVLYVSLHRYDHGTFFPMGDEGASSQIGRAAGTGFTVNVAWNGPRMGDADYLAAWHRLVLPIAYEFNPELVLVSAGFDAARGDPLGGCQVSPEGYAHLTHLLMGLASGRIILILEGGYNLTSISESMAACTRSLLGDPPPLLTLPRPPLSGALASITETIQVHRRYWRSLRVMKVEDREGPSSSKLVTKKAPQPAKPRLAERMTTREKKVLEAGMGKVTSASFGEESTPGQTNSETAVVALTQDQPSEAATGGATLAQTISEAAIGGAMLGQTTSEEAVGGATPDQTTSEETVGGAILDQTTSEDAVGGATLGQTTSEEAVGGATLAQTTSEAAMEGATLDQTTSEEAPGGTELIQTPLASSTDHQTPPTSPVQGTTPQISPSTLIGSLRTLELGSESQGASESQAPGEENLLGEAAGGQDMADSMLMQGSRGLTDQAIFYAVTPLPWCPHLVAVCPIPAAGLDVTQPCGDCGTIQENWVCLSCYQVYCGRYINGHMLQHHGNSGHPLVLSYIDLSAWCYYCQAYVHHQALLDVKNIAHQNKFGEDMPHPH

Row | Compound | inhibition
1 | CN(C)CC/C=C1\c2ccccc2Sc2ccc(Cl)cc21 | 91.2%
2 | CC(=O)Nc1ccc(Cc2ccc(NC(C)=O)cc2)cc1 | 37.1%
3 | COc1cccc2c1C(=O)c1c(O)c3c(c(O)c1C2=O)C[C@@](O)(/C(CO)=N/NC(=O)CCCCCN1C(=O)C=CC1=O)C[C@@H]3O[C@H]1C[C@H](N)[C@H](O)[C@H](C)O1 | 26.7%
4 | CC(C)C[C@H](NC(=O)[C@H](CCCCN)NC(=O)[C@H](CCCNC(=N)N)NC(=O)[C@H](C)NC(=O)[C@H](CO)NC(=O)[C@H](CCCCN)NC(=O)[C@H](CCCNC(=N)N)NC(=O)[C@H](C)NC(=O)CNC(=O)[C@@H](NC(=O)[C@H](Cc1ccccc1)NC(=O)CNC(=O)CNC(=O)[C@@H](N)Cc1ccccc1)[C@@H](C)O)C(=O)N[C@@H](C)C(=O)N[C@@H](CC(N)=O)C(=O)N[C@@H](CCC(N)=O)C(=O)O | 3.21%
5 | CC[N+](C)(CC)CCC[n+]1c(-c2ccccc2)c2cc(N)ccc2c2ccc(N)cc21 | 60.2%
6 | Oc1cccc(Nc2ccc(Nc3cccc(O)c3)nn2)c1 | 79.8%
7 | O=c1c2c[nH]c3ccccc3c-2nn1-c1ccc(Cl)cc1 | 97.1%
8 | CO[C@@H](C(=O)N1Cc2[nH]nc(NC(=O)c3ccc(N4CCN(C)CC4)cc3)c2C1)c1ccccc1 | 21.1%
9 | CCOc1ccc(/C=C2\NCCc3cc(OCC)c(OCC)cc32)cc1OCC | 7.94%
10 | CC(C)(C)NCC(O)COc1cc(Cl)ccc1Cl (configuration not stated) | 2.55%
11 | O=C(COc1ccc(Cl)cc1)N[C@H]1CC[C@H](NC(=O)COc2ccc(Cl)cc2)CC1 | -5.96%
12 | CC(C)(C)c1cc(C(C)(C)C)c2c(c1)C(O)(C(F)(F)F)C(=O)O2 (racemic) | -6.8%
13 | CCCCN(CCCC)C(=O)CN1C[C@H](c2ccc3c(c2)OCO3)[C@@H](C(=O)O)[C@@H]1c1ccc(OC)cc1 | 34.1%
14 | CC(=O)Oc1c(C)cccc1C(=O)O | 17%
15 | CC(CNC1CCCCC1)OC(=O)c1ccccc1 (configuration not stated) | 34.8%
16 | N=C(N)NCCC[C@H](N)C(=O)O | 3.94%
17 | COc1ccc(C2CNC(=O)NC2)cc1O[C@H]1C[C@@H]2CC[C@H]1C2 | 6.99%
18 | Cc1cc(O)c2c(c1)C(=O)c1cc(O)cc(O)c1C2=O | 99.6%
19 | COc1cc(NC(=O)c2ccccn2)ccc1Cl | 101%
20 | Cc1c(N)cccc1Cn1ccc(OCCc2cccs2)cc1=O | -7.53%
21 | CC(C)c1cc(C(C)C)c(-c2csc(N(CCN(C)C)Cc3cccnc3)n2)c(C(C)C)c1 | 1.94%

Row | Compound | inhibition
22 | CCOc1nc2c(N)ncnc2n1CC | 7.36%
23 | N#[N+]/C=C(\[O-])CC[C@H](N)C(=O)O | 28.2%
24 | O=C1c2ccccc2C(=O)c2ccccc21 | 44.4%
25 | c1cc(-c2cnn3cc(-c4ccc(OCCN5CCCCC5)cc4)cnc23)ccn1 | 69.7%
26 | c1ccc(OCc2ccc(CCCN3CCOCC3)cc2)cc1 | 45%
27 | COc1ccc(-c2cnc3c(-c4cccc5ncccc45)cnn3c2)cc1 | -9.41%
28 | CCc1c2c(nc3ccc(OC(=O)N4CCC(N5CCCCC5)CC4)cc13)-c1cc3c(c(=O)n1C2)COC(=O)[C@]3(O)CC | -2.26%
29 | N#Cc1ccc(N2N=C3c4ccc(C(=O)O)cc4CC[C@@H]3[C@@H]2C2CCCC2)cc1Cl | 20.4%
30 | C[C@H](/C=C/[C@H](C)C(C)(C)O)[C@H]1CC[C@H]2/C(=C/C=C3C[C@@H](O)C[C@H](O)C3)CCC[C@]12C | 9.32%
31 | O=C1C=Cc2cc(Br)ccc2C1=O | 48.5%
32 | CCOC(=O)c1ccc(-c2ccc(OC(=O)N(C)Cc3cccc(-c4ccncc4)c3)cc2)cc1 | 5%
33 | CCc1c(C(=O)C(N)=O)c2c(OCC(=O)O)cccc2n1Cc1ccccc1 | 20%
34 | O=C(NNc1ccccc1)c1ccncc1 | 19%
35 | C/C1=C/C[C@@H](/C(C)=C/c2csc(C)n2)OC(=O)C[C@H](O)C(C)(C)C(=O)[C@H](C)[C@@H](O)[C@@H](C)CCC1 | -9.51%
36 | C[C@@H](C(=O)O)c1ccc(-c2ccccc2)c(F)c1 | 0.12%
37 | N#CCC(=O)c1ccccc1 | 19.1%
38 | C[C@H]1C[C@@H]2[C@H]([C@@H](O)C[C@@]3(C)[C@H]2CC[C@]3(O)C(=O)COC(=O)CCC(=O)O)[C@@]2(C)C=CC(=O)C=C12 | 27.4%
39 | O[AsH]O[AsH]O (configuration not stated) | -5.16%
40 | C[C@@]1(O)[C@H](O)[C@@H](CO)O[C@H]1n1cnc2c(NC3CCCC3)nc(Cl)nc21 | -7.46%
41 | CN1CCN(Cc2ccc(Nc3ncc(Cl)c(Nc4ccccc4S(=O)(=O)N(C)C)n3)cc2)CC1 | 5.09%
42 | O=C(OCC(COC(=O)c1cccnc1)(COC(=O)c1cccnc1)COC(=O)c1cccnc1)c1cccnc1 | 7.98%

Row | Compound | inhibition
43 | CCCCc1ccc(C(N)=O)nc1 | 32.3%
44 | CC(=O)c1ccc2c(c1)N(CCCN(C)C)c1ccccc1S2 | 43.7%
45 | CN1[C@@H]2CC[C@H]1C[C@@H](OC(=O)N1Cc3ccccc3NC1=O)C2 | -7.98%
46 | OCCNC1CCCc2c1[nH]c1ccc(-c3ccccc3)cc21 (configuration not stated) | 59.1%
47 | CCOC(=O)Nc1nc2ccccc2[nH]1 | 34.2%
48 | CC(C)(C)NCC(O)c1cc(Cl)c(N)c(C(F)(F)F)c1 (configuration not stated) | 16.6%
49 | C[C@H](CCC(=O)O)[C@H]1CC[C@H]2[C@@H]3[C@H](O)C[C@@H]4C[C@H](O)CC[C@]4(C)[C@H]3CC[C@]12C | 3.14%
50 | CCCCCCCCCCCCCCCCCC[S+](CCC)c1ccccc1C(=O)OCC (configuration not stated) | 21%
51 | NS(=O)(=O)Oc1ccc2c3c(c(=O)oc2c1)CCCCC3 | 91.6%
52 | O=C(O)c1ccccc1NC(=O)C12CC3CC(CC(C3)C1)C2 | 8.92%
53 | COc1ccc(NS(=O)(=O)c2ccc(/N=N/c3ccc(O)c(C(=O)O)c3)cc2)nn1 | 35.8%
54 | Nc1ccc(C(=O)OCC(O)CO)cc1 (configuration not stated) | 14.1%
55 | CCCCCN(CCCOC)C(=O)[C@@H](CCC(=O)O)NC(=O)c1ccc(Cl)c(Cl)c1 | 9.58%
56 | COc1ccc2cc(-c3cc(-c4cc(Cl)cc(Cl)c4)nn3[C@@H](C)c3ccc(C(=O)NCCC(=O)O)cc3)ccc2c1 | 18.3%
57 | CCC[S+]([O-])c1ccc2[nH]c(NC(=O)OC)nc2c1 (configuration not stated) | 18.6%
58 | Nc1nc(OCc2ccccc2)c2nc[nH]c2n1 | 68.9%
59 | Cc1c(C(=O)Nc2ccc(N3CCC(N4CCOCC4)CC3)c(C#N)c2)cnn1-c1ccc(Cl)cc1 | 9.57%
60 | COc1ccc(C(=O)Nc2c(Cl)cncc2Cl)cc1OC1CCCC1 | 8.11%
61 | COc1ccn2ncc(-c3nc4[nH]nc(NC(=O)c5ccc(F)cc5)c4cc3F)c2c1 | 1.3%
62 | Cc1ccc(NC2=NCCN2)c(Cl)c1 | 7.22%
